A-T KAP1 phos: potential ataxia-telangiectasia treatment; hit rate 0.19% among 320,000; F2112 A-T fibroblasts, KAP-1 phosphorylation AlphaLISA; neocarzinostatin DNA damage 30 min before lysis; Potency, µM (doses to about 57.5 µM), inactives show top-dose activation, actives largely listed as activators; note: potency is the fitted concentration of half-maximal effect; % of control where 0% means no effect; nearly all actives have a fitted effect of over 45% in size
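ATM-like activity read as KAP-1 phosphorylation via AlphaLISA donor/acceptor antibody pairs after lysis and 6 hr at 25C. Cells were ATM-null patient fibroblasts (F2112, hTERT), dosed 60 min, then exposed to the DSB inducer NCS for 30 min.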
Nrf2 ARE act: activates Nrf2 signaling; AREc32 ARE-luciferase reporter (MCF7-derived line), luminescence, 24 h; Potency, µM (doses to about 46.1 µM), for inactives: top-dose activation, most hits filed as activators; hit rate 0.31% among 410,000; AID 624171; note: potency is the fitted concentration of half-maximal effect; % of control where 0% means no effect; nearly all actives have a fitted effect of over 65% in size
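AREc32 cells carrying an ARE-driven firefly luciferase reporter were seeded at 1000 cells/well in OPTI-MEM with 5% FBS, then exposed to compound for 24 hr at 37 deg C. Luminescence was read with Steady-Glo after 30 min at RT.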
Nrf2 inh: inhibitors of Nrf2 signaling; A549 ARE-Fluc reporter, luciferase luminescence, 18-24 h; Potency, µM (top dose mostly 46 µM), for the others: top-dose activity change, negative = inhibition, most hits filed as inhibitors; hit rate 2.1% among 360,000; AID 504444; note: potency is the fitted concentration of half-maximal effect; % is set by controls: 0 for no effect and ±100 for the full control effect; nearly all actives have a fitted effect of over 60% in size
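A549 ARE_Fluc cells, 5000/well, 5% FBS OPTI-MEM; compounds in dose-response, 18-24 h at 37 °C/5% CO2; CellTiter-Fluor viability read (Ex 405/Em 525), then BugLite luciferase luminescence = Nrf2 activity.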
CCT modulator: modulators of cytosolic chaperonin (CCT/TRiC) activity. purified chaperonin ATPase assay, HTRF ADP detection, 30 min. activity change, % (test concentration not listed), hits read low. hit rate 0.3% among 360,000. AID 651819; in the data active = activity change below about -30%; note: % is set by controls: 0 for no effect and ±100 for the full control effect
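ATPase activity: ADP formed was measured by HTRF Transcreener (665/615 nm ratio) after 30 min at 37 deg C with 10 uM ATP. Compounds screened at one 76 uM concentration against 40 or 20 nM TRiC in Tris pH 7.4/KCl/MgCl2/DTT buffer.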
A549 viability: counter-screen for Nrf2 inhibitors: cytotoxicity in A549 cells | hit rate 0.16% among 390,000 | Potency, µM (doses to about 46 µM), for the others: top-dose activity change, negative = cytotoxicity, actives largely listed as inhibitors | A549 ARE-Fluc cells, CellTiter-Fluor viability, 18-24 h; note: potency is the fitted concentration of half-maximal effect; % is set by controls: 0 for no effect and ±100 for the full control effect
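A549 ARE-Fluc cells in 5% FBS OPTI-MEM, 5000 cells/well, rested 2 h then exposed to compounds in concentration-response for 18-24 h at 37 °C. Viability by CellTiter-Fluor fluorescence (Ex 405/Em 525) after 30 min; luciferase luminescence (BugLite, 15 min, RT) read afterwards.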
TCR act: activates T cell receptor signaling; primary human leukocytes, anti-CD3, IL-2 HTRF, 48 h; 330,000 tested, under 10 active; Potency, µM (titrated, usually from 9.22 µM), inactives show at the highest dose activation of IL-2 secretion, most hits filed as activators; note: % of control where 0% means no effect
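48 hr co-incubation of compounds, a-CD3 beads and primary human leukocytes; IL-2 quantified homogeneously by HTRF with anti-IL-2 K and d2 conjugates.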
Numbers without * were called inactive; [ ] = another dose, or the depositor's remark. Most compounds without a hit are left out; they make up all but 2.6% or so of the library. Unless noted, calls come from the whole dose curve; as a rule, active = well fitted curve in the direction sought with a large enough effect; inconclusive = small, poorly fitted or top-dose-only effect, or another doubt; inactive = no such curve, though single readings can be large; an effect the other way counts as inactive or inconclusive.

CC1Cc2ccccc2N1C(=O)c1ccc(N2CCCC2)c([N+](=O)[O-])c1 (stereo not given) was read as A-T KAP1 phos 6.8%, Nrf2 ARE act 2.6%, Nrf2 inh 18.4µM*, CCT modulator 2.1, A549 viability inconclusive and TCR act -0.2%[46.1 µM].
`O=[N+]([O-])c1cc(CN2CCOCC2)c2cccnc2c1O` gave A-T KAP1 phos 1.8%, Nrf2 ARE act 0.6%, Nrf2 inh 23.1µM*, CCT modulator 0.2, A549 viability inconclusive and TCR act -5.0%.
`Cc1ccc(S(=O)(=O)N2CCC(C(=O)Nc3ccc(Oc4ccccc4)cc3)CC2)cc1` gave Nrf2 ARE act 0.3%, Nrf2 inh inconclusive and A549 viability -9.8%.
Screening Cc1ccc(NC2=Nc3ccccc3N3C2=Nc2c(c(C)nn2-c2ccccc2)C3c2ccc(O)c(O)c2)cc1 (stereo not given) returned A-T KAP1 phos 6.3%, Nrf2 ARE act -1.5%, Nrf2 inh 18.4µM*, CCT modulator -2.9, A549 viability inconclusive and TCR act -7.1%.
`Oc1ccc(NC(=S)Nc2ccc(F)cc2)cc1` gave A-T KAP1 phos 6.6%, Nrf2 ARE act 8.9%, Nrf2 inh 0.0%, CCT modulator -0.9 and A549 viability 0.2%.
For O=C(CSc1ncnc2ccccc12)c1cccs1 the results were A-T KAP1 phos -1.7%, Nrf2 ARE act inconclusive, Nrf2 inh inconclusive, CCT modulator 2.2, A549 viability 0.2% and TCR act 0.2%.
Cc1cc(C)c2c(N)c(C(=O)NN)sc2n1 was read as A-T KAP1 phos 17.8µM*, Nrf2 ARE act -0.1%, Nrf2 inh 1.5%, CCT modulator -3.5, A549 viability -1.8% and TCR act -4.3%.
For O=C(N=Nc1c(O)[nH]c2ccc(Br)cc12)c1ccccc1-n1cccc1 the results were A-T KAP1 phos -4.2%, Nrf2 ARE act 6.5%, Nrf2 inh inconclusive, CCT modulator -2.8, A549 viability inconclusive and TCR act 2.7%.
Screening COc1ccc(OC)c2sc(NC(=O)CCSc3ccccc3)nc12 returned A-T KAP1 phos 7.8%, Nrf2 ARE act 4.4%, Nrf2 inh -9.1%, CCT modulator 0.7, A549 viability 4.1% and TCR act -3.6%.
Screening O=C(C[C@@H]1C/C=C\C[C@H](Cc2ccc(F)cc2)C(=O)OC[C@H]2CCCN2C1=O)NCCO returned A-T KAP1 phos 8.1%, Nrf2 ARE act 0.5%, Nrf2 inh 11.5%, CCT modulator 1.4, A549 viability 5.1% and TCR act 6.7%.
`Cc1c(Cl)cccc1NC(=O)CCS(=O)(=O)c1ccc2c(c1)CC(=O)N2C` gave Nrf2 ARE act 3.7%, Nrf2 inh inconclusive and A549 viability 9.9%.
For N#C/C(=C\c1cccc([N+](=O)[O-])c1)c1ccccn1 the results were A-T KAP1 phos -2.5%, Nrf2 ARE act 3.55µM*, Nrf2 inh -13.2%, CCT modulator -2.0, A549 viability -0.1% and TCR act 4.7%.
For CCc1ccc(/C=C/C(=O)c2c(C)cc(C)[nH]c2=O)cc1 the results were A-T KAP1 phos 6.0%, Nrf2 ARE act -1.7%, Nrf2 inh 18.4µM*, CCT modulator -1.8, A549 viability -22.9% and TCR act -3.7%.
Screening COC(=O)[C@]1(C)CCC[C@@]2(C)C3CC[C@]4(OC(C)=O)C[C@@]3(CCC21)CC4=O (stereo not given in full) returned A-T KAP1 phos -14.2%, Nrf2 ARE act 0.8%, Nrf2 inh inconclusive, CCT modulator -0.8, A549 viability 3.7% and TCR act -4.9%.
CCN1C(=O)/C(=C\N(C)C)S/C1=N\S(=O)(=O)c1ccc(C)cc1 was read as A-T KAP1 phos 5.9%, Nrf2 ARE act 0.1%, Nrf2 inh 0.9%, CCT modulator -45.2*, A549 viability 0.5% and TCR act 0.8%.
`O=C(c1cc2nc(-c3ccccc3)cc(-c3ccccc3)n2n1)N1CCN(C(=O)c2ccco2)CC1` gave A-T KAP1 phos 0.7%, Nrf2 ARE act 1.5%, Nrf2 inh 23.1µM*, CCT modulator -16.6, A549 viability -2.4% and TCR act -0.2%.
`COC(=O)C(=O)Nc1cccc2cccnc12` gave Nrf2 inh 15.0% and A549 viability -0.5%.
`O=C(Cn1c(O)c(/C=C2\C=Nc3ccc(Br)cc32)sc1=O)N1CCCC1` gave A-T KAP1 phos 0.6%, Nrf2 ARE act 0.5%, Nrf2 inh inconclusive, CCT modulator -0.8, A549 viability inconclusive and TCR act -2.1%.
Cc1ccc(N(C(=O)Cc2c[nH]c3ccccc23)C(C(=O)NC2CCCCC2)c2ccco2)cc1 (stereo not given) was read as A-T KAP1 phos 0.9%, Nrf2 ARE act -0.1%, Nrf2 inh 18.4µM*, CCT modulator -0.9, A549 viability inconclusive and TCR act 0.8%.
Screening CC1Oc2ccccc2OC1C(=O)Nc1ccccn1 (stereo not given) returned A-T KAP1 phos 4.7%, Nrf2 ARE act 7.08µM*, Nrf2 inh 10.9%, CCT modulator -3.2, A549 viability 10.1% and TCR act 1.0%[46.1 µM].
Screening O=C(NCC1CCCO1)C(c1cccs1)N(Cc1ccccc1Cl)C(=O)c1ccc(-c2ccccc2)[nH]1 (stereo not given) returned A-T KAP1 phos 5.2%, Nrf2 ARE act 0.2%, Nrf2 inh 23.1µM*, CCT modulator -1.1, A549 viability -6.3% and TCR act -1.0%[46.1 µM].
Screening COc1ccc(-c2cc(C(F)(F)F)nc(SCC(=O)Nc3ccc(O)cc3)n2)cc1OC returned Nrf2 ARE act 0.2%, Nrf2 inh -2.6% and A549 viability -13.7%.
`O=C(/C(=C\c1ccccc1)c1nc2ccccc2[nH]1)c1ccc(Cl)cc1` gave A-T KAP1 phos 7.8%, Nrf2 ARE act 17.5%, Nrf2 inh inconclusive, CCT modulator 1.2, A549 viability inconclusive and TCR act 8.9%[46.1 µM].
For Cc1ccc(Nc2nc(C)c(CCC(C)C)c(=O)[nH]2)cc1 the results were A-T KAP1 phos 2.4%, Nrf2 ARE act -0.8%, Nrf2 inh -27.7%, CCT modulator -2.7, A549 viability -10.9% and TCR act -8.8%.
CCn1c(SCc2cccc(F)c2)nnc1-c1ccncc1 was read as A-T KAP1 phos 4.47µM*, Nrf2 ARE act 0.3%, Nrf2 inh -16.3%, CCT modulator -0.4, A549 viability 0.1% and TCR act -3.5%.
`CCOC(=O)c1[nH]c(C)c(C(=O)OCC(=O)NC(=O)NC(C)(C)C)c1C` gave A-T KAP1 phos 1.1%, Nrf2 ARE act 0.0%, Nrf2 inh 10.2%, CCT modulator -4.0 and TCR act 0.5%.
